# An excerpt weighted towards active compounds, which were near 9.2% of everything screened.
# ELG1 genotox – inducers of genotoxicity in HEK293T ELG1-luciferase cells; HEK293T ELG1-luciferase reporter, luminescence, 16 h; AID 504466; Potency, µM (series often up to 46 µM), usual class: activators; 330,000 tested, 1.3% active; also: nearly all actives have a fitted effect of over 60% in size
#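 Reporter readout depends on ELG1 protein level, which increases with genetic stress. After 16 hr compound exposure at 37 °C, luciferase activity was quantified using ONE-Glo.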
# NPC1 prom act – NPC1 promoter activation. Huh7 NPC1 promoter luciferase reporter, 24 h. 320,000 tested, 2.4% active. Potency, µM (doses to about 9.22 µM), hits mostly activators; also: nearly all actives have a fitted effect of over 60% in size
#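 Stable NPC1-promoter luciferase Huh7 line; cpd (DMSO) 24 h, 37 °C, 5% CO2; Amplite luciferase reagent 10 min RT; luminescence readout. qHTS format.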
# SMN2 splice enh – increases expression of the SMN2 splice variant | HEK293 SMN2-luciferase splicing reporter, luminescence, 30-36 h | Potency, µM (doses to about 46.1 µM), usual class: activators | 210,000 tested, 2.8% active | AID 1458; also: nearly all actives have a fitted effect of over 55% in size
#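 qHTS luciferase splicing reporter: luminescence rises when SMN2 exon 7 is included in transfected HEK293 cells. Compound exposure lasted 30-36 h at 37C, with 4.5 mM final sodium butyrate as control, followed by a ONE-Glo read.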
# Rab9 promoter act – Rab9 promoter activation | Huh7 Rab9 promoter-luciferase reporter, luminescence, 24 h | Potency, µM (doses to about 9.22 µM), most hits filed as activators | 320,000 tested, 2.8% active; also: nearly all actives have a fitted effect of over 60% in size
#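 Steps: seed 1500 Huh7 Rab9-luc cells per well, rest 2 h at 37 °C; add compound in DMSO; incubate 24 h; add luciferase reagent, 10 min ambient; read luminescence.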
# ELG1 repair inh – blocks ELG1-dependent DNA repair in HEK293T cells | HEK293T ELG1-luciferase reporter, luminescence, 16 h; DNA damage induced by 5-fluorouridine | Potency, µM (top dose mostly 46.1 µM), actives largely listed as inhibitors | 330,000 tested, 2.3% active; also: nearly all actives have a fitted effect of over 55% in size
#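 In this reporter screen, reduction of luminescence relative to DMSO vehicle indicated activity. Compounds and 5-fluorouridine were added together to 2,000 cells per well, incubated for 16 hr at 37 °C, then developed with ONE-Glo.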
# FLuc counter – firefly luciferase modulation, counter-screen for miR-21 project. P08659. purified FLuc, Km substrates, luminescence inhibition. Potency, µM (titrated, usually from 57.5 µM), most hits filed as inhibitors. 360,000 tested, 6.9% active; also: nearly all actives have a fitted effect of over 55% in size
# Target sequence (P08659 whole entry, looked up): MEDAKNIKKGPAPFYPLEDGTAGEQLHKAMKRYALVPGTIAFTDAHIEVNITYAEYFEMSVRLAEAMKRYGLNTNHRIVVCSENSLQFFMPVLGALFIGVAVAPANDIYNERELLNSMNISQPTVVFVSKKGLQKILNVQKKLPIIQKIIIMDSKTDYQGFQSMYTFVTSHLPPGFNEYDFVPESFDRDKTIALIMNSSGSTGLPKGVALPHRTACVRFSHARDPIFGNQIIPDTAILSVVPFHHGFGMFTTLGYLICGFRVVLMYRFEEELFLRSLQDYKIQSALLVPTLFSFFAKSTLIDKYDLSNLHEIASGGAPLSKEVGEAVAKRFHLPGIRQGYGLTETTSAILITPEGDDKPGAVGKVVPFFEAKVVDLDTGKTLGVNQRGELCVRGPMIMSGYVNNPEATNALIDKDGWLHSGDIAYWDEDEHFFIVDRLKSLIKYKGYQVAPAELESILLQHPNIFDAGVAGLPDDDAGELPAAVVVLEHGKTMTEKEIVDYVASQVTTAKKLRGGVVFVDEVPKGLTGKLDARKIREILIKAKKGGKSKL
#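 Biochemical qHTS of compounds, final roughly 60 µM downward over six points, against 10 nM purified firefly luciferase using Km concentrations of substrates (10 uM D-luciferin, 10 uM ATP) in Tris acetate pH 7.5 buffer; luminescence output.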
# Hits are given with their value; . = inactive; ? = inconclusive; / = not tested or not shown; [ ] = remark or other dose. Calls follow the shape of the dose curve; as a rule, active = well fitted curve in the direction sought with a large enough effect; inconclusive = small, poorly fitted or top-dose-only effect, or another doubt; inactive = no such curve, though single readings can be large; an effect the other way counts as inactive or inconclusive.
SMILES,ELG1 genotox,NPC1 prom act,SMN2 splice enh,Rab9 promoter act,ELG1 repair inh,FLuc counter
COc1ccc(-c2cc3ncc(-c4ccccc4)c(N)n3n2)cc1,?,1.41µM,11.2µM,1.78µM,?,0.953µM
COc1cc(NS(=O)(=O)c2ccc(NC(=O)COc3ccc(Cl)cc3Cl)cc2)nc(OC)n1,/,/,.,/,/,?
COc1ccc2c(c1)CCC1C2=NN(/C(C)=C\C(C)=O)C1c1ccc(F)cc1 (stereo not drawn),?,?,.,?,.,13.5µM
COc1ccc(NC(=O)CN(C)CC(=O)Nc2ccc3c(c2)CCC3)cc1,.,.,.,.,.,.
CC(=O)c1ccc(CCCCCCCCCC(=O)O)s1,.,.,.,.,.,?
CCN(CC)CC(=O)Nc1ccc2c(c1)Nc1ccccc1CC2,.,.,.,?,.,12µM
CC1=CC(=O)NS(=O)(=O)O1,/,/,.,/,/,/
COc1cccc(S(=O)(=O)NCc2ccc(C(=O)Nc3cccc(Cl)c3)cc2)c1,.,.,.,.,18µM,.
CCCc1cc(=O)n(-c2nc3ccccc3s2)[nH]1,.,.,/,.,21µM,?
CCOc1ccc(NC(=O)c2cnccn2)cc1,?,2µM,2.5µM,1.3µM,?,5.4µM
CCOc1ccc2nc(N3CCC(C(=O)Nc4c(C)cccc4C)CC3)sc2c1,/,/,.,/,/,.
CC(C)C(=O)N1CCC(c2nc(-c3ccc(S(=O)(=O)N4CCN(C)CC4)cc3)no2)CC1,.,.,.,.,.,.
COc1ccc(/C=N/Nc2ccc([N+](=O)[O-])cc2)cc1Cn1cc([N+](=O)[O-])cn1,?,.,.,.,?,.
COc1ccc(S(=O)(=O)Nc2ccc(-c3ccc(N4CCCC4)nn3)cc2)cc1F,/,/,/,/,/,.
O=C(c1csnn1)N1CCC2(CCCN(c3cccc(-c4ccccc4)c3)C2)CC1,/,/,.,/,/,/
O=C(COC(=O)CCCNC(=O)c1ccc(Cl)cc1)Nc1cc(Cl)c(Cl)cc1Cl,.,.,.,.,.,?
c1ccc(-c2nc3ccccc3nc2-c2ccccn2)nc1,.,.,.,.,.,.
COc1ccccc1N1CCN(C(=O)c2ccc(-c3ccccc3)cc2)CC1,.,.,/,.,.,23.9µM
CC1=C(c2ccccc2)SC2=NCCN21,.,.,/,.,.,.
COc1cc(NC(C)=O)ccc1NC(=O)c1cc2ccccc2o1,?,?,/,?,?,.
Cc1ccc(NC(=O)N2CCc3ccccc32)cc1C,0.651µM,0.501µM,1.41µM,0.316µM,?,0.675µM
O=C(NC1CCN(C(=O)N2c3ccccc3Sc3ccccc32)CC1)c1ccco1,.,.,.,.,23µM,.
COc1cccc(-n2cnc3sc(C)c(C)c3c2=O)c1,.,.,.,.,?,?
COc1ccc(NC(=O)COC(=O)/C=C/c2ccc(OC)c(S(=O)(=O)N3CCOCC3)c2)cc1,.,.,.,.,.,.
CN(C)CCCNC(=O)/C(=N\O)c1ccccc1,.,.,.,.,.,.
SMILES,ELG1 genotox,NPC1 prom act,SMN2 splice enh,Rab9 promoter act,ELG1 repair inh,FLuc counter
COc1cccc(NC(=O)Nc2ccc(Cc3ccncc3)cc2)c1,.,.,.,.,.,17µM
Cc1nc2ccccc2c(=O)n1/N=C/c1ccc(F)cc1,.,.,/,.[1.84 µM],.,?
O=C(Nc1nccs1)c1ccc(-c2ccc(Cl)cc2Cl)o1,?,3.5µM,14µM,3.2µM,?,0.85µM
CN1Cc2sc(NC(=S)NC(=O)c3ccccc3)c(C#N)c2CC1(C)C,?,.,/,.,?,13µM
C(=N\Nc1nc2ccccc2s1)/c1cccs1,?,?,7.1µM,1.3µM,?,0.85µM
COc1ccc(NC(=O)/C=C/c2ccc(OC)c(OC)c2)cn1,.,.,/,.,.,?
O=C(NCCSc1ccccn1)c1ccc(Cl)cc1,?,0.63µM,2.2µM,0.63µM,?,3.4µM
Cn1c(NCc2ccccc2F)nc2ccccc21,/,/,12.6µM,/,/,16.9µM
O=C(NC1CCSC1=O)c1ccccc1 (stereo not drawn),.,.,.,.,.,.
COc1ccc(N2CC(O)=C(c3nc(-c4ccc(F)cc4)cs3)C2=N)cc1OC,.,.,.,?,13µM,?
COC(=O)C(NC(=O)CCc1nnc2ccc(N3CCCCC3)nn12)C(C)C (stereo not drawn),.,.,/,.,?,.
COc1cc(NC(=O)Cc2cccc3ccccc23)c(C(=O)O)cc1OC,.,.,/,.,.,.
COc1ccc(-c2nc3n(c(=O)c2C#N)CCS3)cc1,.,.,.,.,.,.
Cc1ccc2nc(NC(=O)c3ccc(Br)o3)sc2c1,?,1.4µM,/,1.1µM,?,1.3µM
COc1ccc(C/C(C)=N/NC(=S)Nc2ccc(C(C)C)cc2)cc1,.,.,.,.,.,?
CCCN(c1ccc(OCC)cc1)S(=O)(=O)c1ccc2c(c1)NC(=O)CO2,.,.,/,.,.,.
O=C(Nc1ccc2nc(-c3ccc(Br)o3)[nH]c2c1)c1ccco1,.,?,.,?,.,5.36µM
O=C(c1ccc(CSc2nc3ccncc3[nH]2)cc1)N1CCN(c2cccc(Cl)c2)CC1,.,.,.,.,26µM,.
CC(=C\c1ccccc1)/C=C1/SC(=S)N(CCC(=O)O)C1=O,.,.,/,.[1.84 µM],?,21µM
O=C(Nc1ccn(Cc2ccc(Cl)cc2)n1)c1ccc2c(c1)OCO2,/,/,.,/,/,21.3µM
COc1ccc(/C=C/C(=O)NC(=S)Nc2ccc(N3CCN(C(C)=O)CC3)cc2)cc1,.,.,/,.,.,.
CCOc1ccc(C2CC(=O)c3c([nH]c(C(=O)OC4CCCCCC4)c3C)C2)cc1 (stereo not drawn),/,/,.,/,/,.
O=C(c1cc(-c2ccc(Cl)cc2)on1)N1CCN(c2ccc(F)cc2)CC1,.,.,/,.,.,.
Cc1cccc(N=Nc2c(C)nn(-c3ccccc3)c2N)c1C,?,.,?,?,?,13µM
CC[C@]12CCCN3CCc4c(n(c5ccccc45)[C@@](O)(C(=O)OC)C1)[C@@H]32,16µM,.,/,.,?,.
SMILES,ELG1 genotox,NPC1 prom act,SMN2 splice enh,Rab9 promoter act,ELG1 repair inh,FLuc counter
COc1cccc(NC(=O)/C=C/c2ccc([N+](=O)[O-])cc2)c1,.,?,/,?,?,6.01µM
CN(Cc1cccc(Cl)c1)C(=O)C1CCC(=O)N(C2CC2)C1 (stereo not drawn),.[9.26 µM],.,/,.,.,.
COCC(C)Nc1ncnc2c1cnn2-c1ccc(Cl)cc1 (stereo not drawn),/,0.708µM,/,0.501µM,/,2.39µM
Cc1nn(-c2ccccc2)c(Cl)c1/C=N/NC(=O)C1COc2ccccc2O1 (stereo not drawn),.,.,.,.,.,7.57µM
O=C(O)Cn1c(=O)cnc2ccccc21,.,.,.,.,.,.
COc1ccc(OCC(=O)N2CCN(c3nnc(-c4ccccc4)c4ccccc34)CC2)cc1,.,.,.,.,16µM,.
COc1ccc(N2CCN(C(CNC(=O)C(=O)NCCc3c[nH]c4ccccc34)c3ccco3)CC2)cc1 (stereo not drawn),.,.,.[1.84 µM],.,?,.
CCNc1nc(NCC)n2c(SC(C(=O)Nc3cc(C)ccc3OC)c3ccccc3)nnc2n1 (stereo not drawn),.,.,.,.,23µM,.
Cc1ccc(-n2nc(C)c3c(C)cc(=O)n(CC(=O)Nc4ccc(Br)cc4F)c32)cc1,/,/,/,/,/,.
Nc1c(C(=O)NCc2ccco2)c2nc3ccccc3nc2n1CCc1ccccc1F,.,.,.,.,.,.
Cc1c(C(=O)Nc2cc(F)cc(F)c2)cnn1-c1ccccc1,?,1.26µM,/,2.51µM,?,7.57µM

# Screens (PubChem)
